Gli-Sufu block = Gli-Sufu pathway antagonists, primary screen, luciferase luminescence, Sufu-KO-LIGHT cells, uHTS; Sufu-KO-LIGHT fibroblasts, Gli luciferase reporter luminescence; inhibition, % at 5 µM; 0.74% of 340,000 active; AID 588413, 2011;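 active means inhibition above about 55%, limit read from the data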
Jurkat NFkB inh = inhibitors of induced NF-kB luciferase reporter, primary screen, TCR NF-kB activation inhibitor project, cell-based, luminescence, uHTS; Jurkat, PMA/ionomycin-induced NF-kB luciferase reporter; inhibition, % at 4 µM; 0.53% of 330,000 active; in the data active means inhibition above about 50%
Beta apoptosis = inhibitors of cytokine-induced beta cell apoptosis, primary screen, luminescence. protection from apoptosis, % (test concentration not listed). INS-1E cytokine-induced death, ATP luminescence, 48 h; percent of positive-control rescue, neutral wells zero. 0.8% of 300,000 active;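 active means Every replicate reaches about 75%, or at least half do and their mean reaches it too, limit read from the data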;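 further: higher means more ATP so stronger rescue from cytokine killing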
Mdm2-MdmX inh = inhibitors of human Mdm2-MdmX association, primary screen, cell-based, luminescence, split luciferase, SaOS-2, uHTS. Protein Mdm4 (Homo sapiens) + E3 ubiquitin-protein ligase Mdm2 (Homo sapiens), …. SaOS-2 split-luciferase Mdm2/MdmX complementation. inhibition, % at 8 µM. 3% of 330,000 active;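 active means inhibition of at least 50% at 8 µM in the primary screen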
Target sequence (O15151 whole entry, looked up): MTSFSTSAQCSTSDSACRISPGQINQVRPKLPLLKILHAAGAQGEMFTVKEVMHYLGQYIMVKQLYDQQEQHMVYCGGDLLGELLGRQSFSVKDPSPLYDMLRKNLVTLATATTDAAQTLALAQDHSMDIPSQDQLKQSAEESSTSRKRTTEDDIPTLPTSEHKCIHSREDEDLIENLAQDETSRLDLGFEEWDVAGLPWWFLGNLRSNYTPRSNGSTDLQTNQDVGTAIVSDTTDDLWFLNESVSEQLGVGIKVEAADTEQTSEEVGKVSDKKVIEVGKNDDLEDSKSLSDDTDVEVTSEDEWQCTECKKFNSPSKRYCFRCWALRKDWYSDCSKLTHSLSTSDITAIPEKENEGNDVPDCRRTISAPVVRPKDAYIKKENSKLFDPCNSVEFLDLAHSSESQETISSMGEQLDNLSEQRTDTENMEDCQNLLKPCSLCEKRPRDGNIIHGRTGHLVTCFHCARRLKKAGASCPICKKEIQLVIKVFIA
Target sequence (Q00987 whole entry, looked up): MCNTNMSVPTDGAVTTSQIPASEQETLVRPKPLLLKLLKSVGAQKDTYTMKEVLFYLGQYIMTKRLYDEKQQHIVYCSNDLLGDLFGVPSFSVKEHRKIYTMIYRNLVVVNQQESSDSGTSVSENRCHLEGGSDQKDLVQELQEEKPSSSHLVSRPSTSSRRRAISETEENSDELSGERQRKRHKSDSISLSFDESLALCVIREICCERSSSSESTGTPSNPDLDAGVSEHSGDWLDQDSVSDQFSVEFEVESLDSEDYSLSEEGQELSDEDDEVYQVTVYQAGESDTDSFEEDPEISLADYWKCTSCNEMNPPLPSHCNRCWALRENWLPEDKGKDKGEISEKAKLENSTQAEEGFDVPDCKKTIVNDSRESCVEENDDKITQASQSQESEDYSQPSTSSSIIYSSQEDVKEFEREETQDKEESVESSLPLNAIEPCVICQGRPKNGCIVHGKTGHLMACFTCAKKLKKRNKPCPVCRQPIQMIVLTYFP
CSC inhib = cancer stem cell viability inhibitors, primary screen, luminescence. 1.1% of 300,000 active. AID 2717, 2010. cancer stem cell-like cells viability. inhibition, % at 7.5 µM; in the data active means inhibition above about 75%; tested in HMLE shEcad cells
697 NFkB inh = inhibitors of PMA/ionomycin-induced NF-kB reporter, 697 cells, primary screen, B-cell NF-kB inhibitor project, cell-based, luminescence, uHTS; 697 B-cell NF-kB luciferase reporter, 16 h; inhibition, % at 4 µM; 0.33% of 330,000 active; in the data active means inhibition above about 35%
Each line names hits and unclear results; the compound was inactive in the other large screens. Rows were chosen to be rich in hits. Some 4.5% of all compounds tested hit in one or more screens of this group.

CC(=O)c1ccc(N2CCN(c3ccc(S(=O)(=O)NCCCN(C)C)cc3[N+](=O)[O-])CC2)cc1	CSC inhib 82
Cc1cc(OCC(=O)Nc2ccc(CN3CCOCC3)cc2)c2c(C)cc(=O)oc2c1	none
CC(NC(=O)Cn1ncc(Cl)c(Cl)c1=O)C12CC3CC(CC(C3)C1)C2 (centres undefined)	CSC inhib 116 (no result: Jurkat NFkB inh, Mdm2-MdmX inh, 697 NFkB inh)
CCCCNC(=NCc1cccc(C(F)(F)F)c1)Nc1ccccc1	none
Cn1c2c(c(=O)[nH]c1=O)C(c1cccc(O)c1)C1=C(N2)c2ccccc2C1=O (centres undefined)	Gli-Sufu block 55.6 (no result: Jurkat NFkB inh, Beta apoptosis, Mdm2-MdmX inh, CSC inhib, 697 NFkB inh)
CCc1ccc([C@@H]2CC=C(C(=O)O)[C@H](c3ccc(Cl)cc3)N2S(=O)(=O)c2ccc(C)cc2)cc1	CSC inhib 79
Nc1nc(Nc2ccccc2)nc(NC2CCCCC2)c1[N+](=O)[O-]	CSC inhib 104
CN(c1ccc(OC(=O)CN2C(=O)NC3(CCCC3)C2=O)cc1)S(=O)(=O)c1ccccc1	none
CC(NC(=O)Cc1ccc(NS(=O)(=O)c2cccc(C(F)(F)F)c2)cc1)c1ccccn1 (centres undefined)	none
CCOC(=O)c1c(-c2ccc(-c3ccccc3)cc2)csc1NC(=O)CCN1CCOCC1	CSC inhib 105 (no result: Jurkat NFkB inh, Mdm2-MdmX inh, 697 NFkB inh)
Cc1nn(C)c(C)c1CN(C)S(=O)(=O)c1ccc(F)cc1	none
O=C(Nc1cccc2ncccc12)c1ccco1	none
C=C1C[C@H](O[C@@H]2O[C@H](CO)[C@@H](O)[C@H](O)[C@H]2O)[C@@H]2[C@H](OC(=O)[C@H]2C)[C@H]2[C@H](C)[C@H](O)C[C@@H]12	none
c1ccc(-c2sc3ccccc3c2-c2ccc(OCCN3CCOCC3)cc2)cc1	CSC inhib 85.8
COc1ccc(C2/C=C\CN(C(=O)c3ccc(C)cc3)[C@H](Cc3ccccc3)C(=O)N2Cc2ccc(F)cc2)cc1 (some centres undefined)	Beta apoptosis 77.9
Cc1ccc(S(=O)(=O)N2CCOCCOCCOCCOCCOCC2)cc1	none
Cc1ccc(-n2c(C)nnc2SCC(=O)N(C)C2CCS(=O)(=O)C2)cc1 (centres undefined)	none
O=C(CSc1nc2ccccc2c(=O)n1CCCN1CCOCC1)Nc1ccc(Br)cc1	none
C[C@@H](CO)NC(=O)c1ccc2c3n(nc2c1)-c1ccccc1CO3	none (no result: Beta apoptosis)
COc1ccc(/C=C/C(=O)OCC(=O)NCC2CCCO2)cc1 (centres undefined)	none
CCSc1ncc(/C=N/Nc2ccc(Cl)cc2)n1C	CSC inhib 93
CCCn1c(N)c(N(CCOC)C(=O)c2ccc(S(=O)(=O)N3CCOCC3)cc2)c(=O)[nH]c1=O	none (no result: Jurkat NFkB inh, Beta apoptosis, Mdm2-MdmX inh, CSC inhib, 697 NFkB inh)
COc1ccc(-c2sc3cc4c(cc3c2-c2ccc(OCCN3CCOCC3)cc2)OCO4)cc1	CSC inhib 124.9
O=C(OCC(=O)N1CCN(C(=O)c2ccco2)CC1)c1cccc(S(=O)(=O)N2CCc3ccccc32)c1	none (no result: Beta apoptosis)
CCC(C)Sc1cc(-c2nc3ccc(C)cn3c2NCc2ccccc2)ccc1OC (centres undefined)	Gli-Sufu block 66.5 (no result: Jurkat NFkB inh, Beta apoptosis, Mdm2-MdmX inh, 697 NFkB inh)
N#Cc1c(Nc2ccccc2)sc(C(=O)c2ccc(F)cc2)c1N	Beta apoptosis 91
O=C1NC(=S)/C(=C\c2ccc(-c3ccccc3Cl)o2)S1	CSC inhib 118 (no result: Jurkat NFkB inh, Mdm2-MdmX inh, 697 NFkB inh)
CC(=O)c1ccc(NC(=O)Nc2ccncc2)cc1	none
CN(Cc1ccc(Cl)cc1)C(=O)c1ccccc1SCC(=O)N1CCCC1	none (no result: Beta apoptosis, CSC inhib)
Cc1ccc(OCCC(=O)OCC(=O)Nc2c(C)nn(-c3ccccc3)c2C)cc1	none
CCCCc1ccc(Nc2nc(CCC)cc(=O)[nH]2)cc1	CSC inhib 102.3
CC1S/C(=N/N=C/c2cccc([N+](=O)[O-])c2)NC1=O (centres undefined)	CSC inhib 88.0
Cc1cccc(Cn2nnc3c2C(=O)c2ccccc2C3=O)c1	Beta apoptosis 109.8
CNc1nc(N)c([N+](=O)[O-])c(Nc2cccc(F)c2)n1	Beta apoptosis 94
CCOC(=O)C1=C(COC(=O)/C=C/c2ccc(O)c(OC)c2)NC(=O)NC1C (centres undefined)	none
CCc1ccc(-c2cc(C(=O)N3N=C(C(F)F)CC3(O)C(F)F)c3ccccc3n2)cc1 (centres undefined)	CSC inhib 89
OC(COc1ccc2ccccc2c1Br)Cn1cnc(-c2ccccc2)c1 (centres undefined)	CSC inhib 101
Cc1ccc(-c2nc(NCc3ccco3)c3ccccc3n2)cc1	CSC inhib 96
Cc1ccc(C2(C(F)(F)F)NC(=O)N3CCN=C3S2)cc1 (centres undefined)	none
CC[C@]12c3[nH]c4cc(-c5ccco5)ccc4c3CCN1C(=O)[C@@H](CC(=O)NCc1cccc(C(F)(F)F)c1)C[C@@H]2C(=O)N1CCN(C(=O)c2ccco2)CC1	none (no result: Jurkat NFkB inh, Beta apoptosis, CSC inhib)
Brc1ccccc1OCCNCc1ccccc1	none
CCCCCC(=O)Nc1ccc(C2C(=O)c3ccccc3C2=O)cc1	none
O=C(c1cc(-c2ccc(O)cc2)on1)N1CCN(c2ccc(F)cc2)CC1	CSC inhib 111
O=C(/C=C/c1ccc(N2CCC(c3ccccc3)=N2)cc1)c1ccccc1	CSC inhib 92
CCOC(=S)SCC(=O)Nc1nc(C)c(C)s1	none
CC1(C)Cc2c(C#N)c(NC3CCCCC3)nc(-c3ccco3)c2CO1	CSC inhib 77 (no result: Gli-Sufu block)
CC1=CC2=NC(=O)C(c3ccccc3)C(=O)N2C=C1 (centres undefined)	none (no result: Jurkat NFkB inh, Beta apoptosis, Mdm2-MdmX inh, CSC inhib, 697 NFkB inh)
CCN(CC)c1ccc2cc(S(=O)(=O)c3ccc(Cl)cc3)c(=O)oc2c1	CSC inhib 99
Cc1ccc(OCc2ccccc2Br)c([N+](=O)[O-])n1	none
CCCCC(=O)N1C/C=C\C(c2ccc(OC)cc2)N(Cc2ccc(F)cc2)C(=O)[C@H]1Cc1ccccc1 (some centres undefined)	Beta apoptosis 98.9
COc1cccc(C(=O)N2CCN(Cc3ccc(OC)cc3OC)CC2)c1	none
Nc1ncnc2c1ncn2[C@@H]1O[C@H](CO)[C@@H](O)[C@H]1O	none (no result: Beta apoptosis)
O=C(NCCc1ccc(Cl)cc1)C1CCCO1 (centres undefined)	none
CC1=NN(c2ccccc2)C(=O)/C1=C/C=C/C=C/N(C)C	none
CCCC(=O)N1c2ccccc2C(N(C(C)=O)c2ccccc2)CC1C (centres undefined)	none
Cc1onc(-c2ccc(Cl)cc2Cl)c1-c1csc(COc2ccccc2)n1	none (no result: Beta apoptosis)
COC(CNC(=O)c1ccc2c(c1)ncn2C1CCCCCC1)OC	none
Cc1cc(NC(=O)CSc2nc3c(c(=O)n2C)SCC3)no1	none
CCN1Cc2c(/C=C/c3ccccc3)nc3ccc(OC)cc3c2N(c2cccc(Cl)c2)C1	CSC inhib 107
O=C(NNc1ccc(-c2csnn2)cc1)c1cc(Cl)cc(Cl)c1	CSC inhib 87.5
O=C(Nc1ccc2nc(C3CC3)n(Cc3ccc(F)cc3)c(=O)c2c1)c1ccco1	none (no result: Beta apoptosis)
CC(C)C[C@H](N)c1nnc(S(=O)(=O)Cc2ccc(F)cc2)o1	CSC inhib 76.9
Cc1nc(NC(=O)C23CC4CC(CC(C4)C2)C3)sc1Cc1ccc2c(c1)OCO2	Beta apoptosis 102

Screening data deposited in PubChem by several laboratories.
